High-throughput results: PubChem, The Scripps Research Institute Molecular Screening Center
Sampled rows, rich in hits. Any-hit rate of the full collection: about 3.2%.
HGIII-sPLA2 inh: human group III sPLA2 inhibitors, primary screen, biochemical, QFRET, BODIPY PC-A2 liposome substrate; Group 3 secretory phospholipase A2 (Homo sapiens), Q9NZ20; QFRET BODIPY PC-A2 liposome hydrolysis, fluorescence; inhibition, % at 12.2 µM; 0.56% of 370,000 active; AID 743126, 2013;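 active = inhibition above mean plus 3 SD of compounds lying within the high and low control bounds, cut at about 19% in these data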;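 also: 0% = median of test compound wells and 100% = no enzyme DMSO wells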
Target sequence (Q9NZ20 whole entry, looked up): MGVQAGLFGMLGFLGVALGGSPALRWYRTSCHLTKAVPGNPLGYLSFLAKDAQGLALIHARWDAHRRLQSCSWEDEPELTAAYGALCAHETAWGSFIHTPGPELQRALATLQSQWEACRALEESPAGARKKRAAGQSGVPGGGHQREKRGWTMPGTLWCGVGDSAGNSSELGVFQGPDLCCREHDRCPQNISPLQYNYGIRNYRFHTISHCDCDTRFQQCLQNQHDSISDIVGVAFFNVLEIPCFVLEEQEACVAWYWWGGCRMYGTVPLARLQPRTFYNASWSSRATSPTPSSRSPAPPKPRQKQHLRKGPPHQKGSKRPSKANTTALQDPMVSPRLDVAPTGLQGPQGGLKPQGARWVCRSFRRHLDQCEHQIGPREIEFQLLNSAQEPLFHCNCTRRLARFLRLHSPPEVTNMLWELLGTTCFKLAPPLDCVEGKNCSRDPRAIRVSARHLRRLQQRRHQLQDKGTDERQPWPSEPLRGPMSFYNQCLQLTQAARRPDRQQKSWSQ
bovine MsrA act: bovine MsrA enzyme activators, primary screen, biochemical, absorbance, HTS. Methionine sulfoxide reductase A (Bos taurus). purified bovine MsrA, absorbance read-out. activation, % at 10.6 µM. 0.3% of 360,000 active; in the data active = activation above about 7.5%;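 also: 0% = vehicle and 100% = reference activator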
MsrA inhibitor: bovine MsrA enzyme inhibitors, primary screen, biochemical, absorbance, HTS | Methionine sulfoxide reductase A (Bos taurus) | purified bovine MsrA, absorbance read-out | inhibition, % at 15.5 µM | 0.75% of 360,000 active; in the data active = inhibition above about 4.5%;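 also: 0% = vehicle wells with enzyme and 100% = reference inhibitor wells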
PG9 Ab binder: binders of HIV-1 gp120 antibody PG9, primary screen, biochemical, TR-FRET; HIV-1 gp120 / PG9 antibody interaction; TR-FRET gp120-PG9 antibody binding; inhibition, % at 6.7 µM; 0.43% of 360,000 active; AID 624416, 2012; in the data active = inhibition above about 8.5%
rCAG RNA binder: binders of r(CAG) RNA repeats, primary screen, biochemical, fluorescence; inhibition, % at 3 µM; r(CAG) RNA repeat, TO-PRO-1 dye displacement fluorescence; 1.3% of 370,000 active;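 active = inhibition above the plate cutoff, the mean of all test compounds on that plate plus 3 SD, cut at about 35% in these data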;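 also: 0% = DMSO alone and 100% = 100 µM mitoxantrone as full dye displacement; higher means more dye released from RNA so lower well fluorescence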
MsrA activ conf: bovine MsrA activators, retest, confirmation, biochemical, absorbance, HTS; shares compounds with bovine MsrA act; purified bovine MsrA, absorbance read-out; activation, % at 10.6 µM; 12% of 1,000 active; in the data active = activation above about 4%;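 also: enzyme coupled to thioredoxin and thioredoxin reductase with NADPH; 0% = vehicle wells and 100% = reference activator wells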
* hit, by the source's call; . = not tested or not shown.

SMILES	HGIII-sPLA2 inh	bovine MsrA act	MsrA inhibitor	PG9 Ab binder	rCAG RNA binder	others
CCOc1ccc(-c2nnc(-c3cccnc3)o2)cc1OCC	6	9.2*	2	2	-5	MsrA activ conf=1
COC(=O)CCCNC(=O)c1ccc2oc(CCCc3ccccc3)nc2c1	-14	11*	1	0	0	MsrA activ conf=-2
CN(C(=O)CNC(=O)c1ccccc1OCC(=O)Nc1ccc(I)cc1)c1ccccc1	-1	.	.	.	3
CC(C)(C)OC(=O)NCc1cc(F)ccc1/C=C/S(=O)(=O)NCc1ccccc1	-8	.	.	.	1
C=CCN(c1cccc(C(F)(F)F)c1)S(=O)(=O)c1cccc(C(=O)OCC(=O)Nc2ccccc2)c1	-8	8.3*	2	0	0	MsrA activ conf=-1
COC(=O)c1cccc(NC(=O)/C=C/c2ccc([N+](=O)[O-])cc2)c1	-29	-4	1	-2	8
COc1ccc(C(=O)Nc2ccc(S(=O)(=O)N3CCCC3)cc2)cc1	-8	-3	0	-2	3
Cc1ccc(-n2sc3cc(F)ccc3c2=O)c(C)c1	4	14*	-1	2	3	MsrA activ conf=3
COc1ccc(/C=N/NC(=O)c2cc[n+]([O-])cc2)cc1OC	.	-3	.	.	.
O=C(CSc1nnc(-c2ccccc2)n1-c1ccc(Cl)cc1)Nc1ccc(OCc2ccccc2)cc1	1	.	.	.	6
Cc1cc(OCC(C)CN2CCC(C(O)(c3ccccc3)c3ccccc3)CC2)ccc1Br (centres undefined)	-10	.	.	.	6
COC(=O)N1C[C@H](OC)[C@H]2C[C@@H]1c1ccccc1O2	1	.	0	0	1
O=C(COC(=O)c1ccc([N+](=O)[O-])s1)Nc1ccccc1	-8	23*	0	-5	3	MsrA activ conf=11*
CC1(Cc2ccc(OC(F)(F)F)cc2)C(=O)Nc2ccc(S(=O)(=O)NC3CCCCC3)cc21 (centres undefined)	-20	20*	-1	-1	-1	MsrA activ conf=1
O=[N+]([O-])c1cc(Cl)ccc1N1CCN(c2cccc(C(F)(F)F)c2)CC1	3	-4	0	0	0
COc1ccc(C(=O)C2(C(=O)NCc3ccccc3)CC(c3ccccn3)=NO2)cc1 (centres undefined)	4	.	.	.	0
CC(C)C[C@H]1COc2ccc(Cl)cc2S(=O)(=O)N1Cc1cn(Cc2ccc(C(F)(F)F)cc2)nn1	5	.	.	.	4
COC(=O)C1=C(O)/C(=C\c2ccc(CNC(=O)C(=O)Nc3ccc(C)cc3)o2)N=C1C	3	-4	3	-2	20
O=C(NCCNC(=O)c1ccc(-c2ccc(Cl)c(Cl)c2)o1)c1cnccn1	-1	10*	1	-2	-1	MsrA activ conf=0
CCc1ccc(N2CN(Cc3cccnc3)CNC2=S)cc1	15	-6	0	2	-2
CN(C)CCNC(=O)c1cccc(-c2cnc3c(NC=O)cc(-c4ccc(F)cc4)cn23)c1	-14	-2	1	-1	7
N#Cc1cccc(Cn2ccc3ccc(-c4ccc5ccn(Cc6cccc(C#N)c6)c5c4)cc32)c1	-5	.	.	.	9
Cc1ccc(S(=O)(=O)NC2c3cccc4cccc(c34)C2Sc2nncn2C)cc1 (centres undefined)	7	15*	0	2	-1	MsrA activ conf=0
Cc1cc(NC(=O)CCSc2nc(-c3ccco3)cc(C(F)(F)F)n2)n(-c2ccccc2)n1	-20	18*	0	0	10	MsrA activ conf=1
O=C(Cn1sc2ccccc2c1=O)Nc1ccccc1	5	7.7*	0	1	1	MsrA activ conf=2
Cc1cc(C)cc(NS(=O)(=O)c2ccc(NC(=O)c3ccccc3C(=O)O)cc2)c1	-3	-6	-1	-1	1
CC(=O)N1c2cc(S(=O)(=O)N3CCN(c4ccccc4F)CC3)c(Br)cc2CC1C (centres undefined)	-9	.	.	.	2
O=C1c2ccccc2C(=O)c2c(/C=C/N3CCCCC3)ccnc21	-4	9.7*	1	-4	7	MsrA activ conf=4.3*
COc1ccc(C)cc1S(=O)(=O)Nc1cccc(SC)c1	-24	8.8*	0	1	1	MsrA activ conf=-2
Fc1ccc(C(c2ccc(F)cc2)N2CCN(C/C=C/c3ccccc3)CC2)cc1	-14	8.4*	-1	-1	3	MsrA activ conf=-2
